Experimental data published in PubChem BioAssay (NCATS).
Inconclusive results are not listed. A number with no mark means an inactive call. Activity calls are given as the source filed them. Calls come from the whole dose curve; as a rule, active = well fitted curve in the direction sought with a large enough effect; inconclusive = small, poorly fitted or top-dose-only effect, or another doubt; inactive = no such curve, though single readings can be large; an effect the other way counts as inactive or inconclusive.

Test: qHTS of pediatric cancer cell lines to identify multiple opportunities for drug repurposing: Confirmatory screen for DAOY cells (AID 1347114); note: nearly all actives have a fitted effect of over 65% in size
Conditions: DAOY medulloblastoma cells viability, cytotoxicity qHTS; series mostly up to 45.9 µM; activity change, negative = cytotoxic: at the top concentration
How it was run: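 Viability measured as metabolically active cells via CellTiter-Glo luminescence following 48 hours of compound exposure, 11-point dilutions in confirmatory testing. 500-1,000 cells/well plated 5 hours before dosing; controls were DMSO and 2.3 µM bortezomib.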
% is set by controls: 0 for no effect and ±100 for the full control effect; potency is the fitted concentration of half-maximal effect.

Compound	activity change, negative = cytotoxic [%]	Potency
CCOP(=S)(OCC)Oc1ccc2c(C)c(Cl)c(=O)oc2c1	9.56	
O=C(N/N=C/c1ccc([N+](=O)[O-])o1)c1cc([N+](=O)[O-])cc([N+](=O)[O-])c1O	-6.77	
COc1cccc2c1C(=O)c1c(O)c3c(c(O)c1C2=O)C[C@@](O)(C(=O)CO)CC3OC1CC(N2CCOC(OC)C2)C(O)C(C)O1 (stereo not given in full)		0.0329 µM (active)
O=C(O)CCCc1ccc(N(CCCl)CCCl)cc1	4.67	

Test: qHTS of pediatric cancer cell lines to identify multiple opportunities for drug repurposing: Confirmatory screen for NB-EBc1 cells (AID 1347115);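 note: cells exposed to compound for 48 h before the viability read; nearly all actives have a fitted effect of over 45% in size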
Conditions: NB-EBc1 neuroblastoma cells, viability (cytotoxicity); series mostly up to 45.9 µM; activity change, negative = cytotoxic: at the top concentration
Description: Drug repurposing or repositioning has been offered as a strategy for drug development in oncology programs. This approach has special potential for childhood cancers and other rare or orphan diseases, where the expected return on new drug development has been a disincentive to pharmaceuticals.
In this project we exploit the poly-pharmacology of drugs to discover new indications via phenotypic screening of a panel of 19 well-characterized cell lines derived from solid tumors seen in children and adolescents. The goal is to identify approved drugs with previously unrecognized anticancer properties that has the potential to reveal new mechanisms and biological processes involved in carcinogenesis or drug resistance. We employed a titration-based paradigm (quantitative high-throughput screening or qHTS), where all compounds were tested at multiple concentrations for their effect on cell viability. Concentration-response curves (CRCs) were derived directly from the primary screen, and both potency and efficacy values were used to identify compounds with robust bioactivity profiles. We screened the NIH Chemical Genomics Center (NCGC) Pharmaceutical Collection (NPC) and Mechanism Interrogation Plate (MIPE) small molecule collections of approved and investigational compounds against these cell lines; and measured metabolically active cells after 48 hours of compound treatment as a proxy for cell viability.
Assay Submitter: Nathalia J. Martinez, National Center for Advancing Translational Sciences, National Institutes of Health, Rockville, MD, USA; email: natalia.martinez@nih.gov
[1] Shen, M et al. Quantitative high-throughput phenotypic screening of pediatric cancer cell lines identifies multiple opportunities for drug repurposing. Oncotarget 2017 Dec 19;9(4):4758-4772. PMID 29435139.
The cells were obtained from University of North Carolina (UNC), Pediatric Preclinical Testing Program (PPT), and Coriell Institute (CI).
qHTS cell viability assay:
Cells were assayed in growth media at a density of 500-1,000 cells/well. Five microliters of cells were dispensed into 1,536-well, white, solid-bottom, TC-treated plates (Greiner Bio One) using a multidrop dispenser and incubated at 37 degrees C, 5% CO2, under a humidified atmosphere for 5 hours. Twenty-three nanoliters of compounds and controls (neutral control DMSO or positive control bortezomib at final concentration of 2.3 µM) were subsequently transferred by Kalypsys pintool. For primary screens, the MIPE collection was tested at 11-point dilutions (final concentrations range from 0.78 nM to 46 µM) and the NPC collection at 8-point dilutions (final concentrations range from 0.59 nM to 46 µM). Compounds tested in follow-up screens were assayed at 11-point dilutions. Cells were incubated for 48 hours, followed by addition of 3 µL of CellTiter-Glo (Promega). After a 15 min incubation at room temperature, samples were analyzed for luminescence intensity using a ViewLux High-throughput CCD imager equipped with clear filters.

Compound	activity change, negative = cytotoxic [%]	Potency
C[C@](O)(CS(=O)(=O)c1ccc(F)cc1)C(=O)Nc1ccc(C#N)c(C(F)(F)F)c1	7.52	
C[C@]12CCC(=O)C=C1CC[C@@H]1[C@@H]2CC[C@@]2(C)[C@H]1CC[C@]2(C)O	-6.91	
CCOP(=S)(OCC)Oc1ccc2c(C)c(Cl)c(=O)oc2c1	-8.34	
O=C(O)CCCc1ccc(N(CCCl)CCCl)cc1		9.27 µM (active)
CCCN(CCC)C(=O)Cc1c(-c2ccc(Cl)cc2)nc2ccc(Cl)cn12	-18.6	
O=P1(N(CCCl)CCCl)NCCCO1 (stereo not given)	-3.16	
